In PubChem BioAssay (NCATS):
Where “and” joins values, the source holds several entries; their conditions need not be identical. Equal entries are not always repeated. Records with an inconclusive call do not appear. A call without a number means that no potency is given here. The source holds several records for some structures; these can differ, active in one and inactive in another. Calls of active or inactive are those of the source. Calls follow the shape of the dose curve; as a rule, active = well fitted curve in the direction sought with a large enough effect; inconclusive = small, poorly fitted or top-dose-only effect, or another doubt; inactive = no such curve, though single readings can be large; an effect the other way counts as inactive or inconclusive.

Columns and labels:
[1] = molecular target: Flap endonuclease 1 (Homo sapiens) (UniProt P39748); experiment: qHTS Validation Assay for the Inhibitors of Human Flap endonuclease 1 (FEN1) (AID 488816); also: potency is read from the fitted curve at half-maximal effect
Flap endonuclease 1 (Homo sapiens), sequence (P39748 whole entry, looked up): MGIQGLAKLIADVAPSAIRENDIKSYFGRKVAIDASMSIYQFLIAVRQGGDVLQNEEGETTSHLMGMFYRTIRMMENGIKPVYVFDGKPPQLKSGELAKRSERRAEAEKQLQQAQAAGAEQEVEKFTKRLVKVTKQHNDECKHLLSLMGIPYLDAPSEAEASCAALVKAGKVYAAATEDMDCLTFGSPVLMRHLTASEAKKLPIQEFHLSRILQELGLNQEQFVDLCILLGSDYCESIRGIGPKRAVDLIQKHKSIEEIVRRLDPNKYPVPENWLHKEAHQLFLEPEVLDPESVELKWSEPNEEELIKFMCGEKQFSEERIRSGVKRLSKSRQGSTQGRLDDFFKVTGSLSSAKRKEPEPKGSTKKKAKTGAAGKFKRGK
In short: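 Readings taken at 0 and 15 min after starting the reaction with 50 nM (final) substrate supplied the signal. Compounds had first sat with 10 nM FEN1 reagent for 15 min at room temperature. Values come from Hill-equation concentration-response fits.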

[2] = molecular target: M-phase phosphoprotein 8 (Homo sapiens) (UniProt Q99549); experiment: qHTS Validation Assay for Inhibitors for MPP8 Chromodomain Interactions with Methylated Histone Tails (AID 488949); also: nearly all actives have a fitted effect of over 55% in size; also: potency is read from the fitted curve at half-maximal effect
M-phase phosphoprotein 8 (Homo sapiens), sequence (Q99549 whole entry, looked up): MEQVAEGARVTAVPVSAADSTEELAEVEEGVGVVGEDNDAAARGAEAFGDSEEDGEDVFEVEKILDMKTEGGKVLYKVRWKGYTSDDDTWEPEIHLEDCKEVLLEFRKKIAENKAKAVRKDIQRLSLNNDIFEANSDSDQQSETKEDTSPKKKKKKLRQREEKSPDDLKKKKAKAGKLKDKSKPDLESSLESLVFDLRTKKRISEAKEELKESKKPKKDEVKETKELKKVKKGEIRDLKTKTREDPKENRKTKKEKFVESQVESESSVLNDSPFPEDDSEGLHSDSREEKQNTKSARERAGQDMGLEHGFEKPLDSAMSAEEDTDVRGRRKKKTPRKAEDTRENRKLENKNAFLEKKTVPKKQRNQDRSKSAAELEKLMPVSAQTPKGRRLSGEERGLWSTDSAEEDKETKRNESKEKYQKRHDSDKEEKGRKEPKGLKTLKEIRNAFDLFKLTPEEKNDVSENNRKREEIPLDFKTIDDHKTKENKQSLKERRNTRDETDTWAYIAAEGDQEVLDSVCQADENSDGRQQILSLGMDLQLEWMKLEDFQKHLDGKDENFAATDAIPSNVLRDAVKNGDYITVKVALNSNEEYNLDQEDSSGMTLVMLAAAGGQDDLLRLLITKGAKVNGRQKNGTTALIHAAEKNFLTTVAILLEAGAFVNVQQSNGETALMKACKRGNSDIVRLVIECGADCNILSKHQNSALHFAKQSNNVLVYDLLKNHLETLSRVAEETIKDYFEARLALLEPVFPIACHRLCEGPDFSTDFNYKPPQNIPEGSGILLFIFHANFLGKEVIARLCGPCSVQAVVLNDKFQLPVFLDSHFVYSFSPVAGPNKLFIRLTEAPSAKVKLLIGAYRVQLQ
In short: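 Chemiluminescent proximity assay: histidine-tag capture via nickel acceptor beads, biotin peptide via streptavidin donor beads. Protein and peptide each at 50 nM, pH 7.4, with 30 min incubations at room temperature for complex formation, compound exposure and bead binding.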

[3] = molecular target: Chromobox protein homolog 1 (Homo sapiens) (UniProt P83916); experiment: qHTS Validation Assay for Inhibitors of HP1-beta Chromodomain Interactions with Methylated Histone Tails (AID 488953); also: nearly all actives have a fitted effect of over 50% in size; also: potency is read from the fitted curve at half-maximal effect
Chromobox protein homolog 1 (Homo sapiens), sequence (P83916 whole entry, looked up): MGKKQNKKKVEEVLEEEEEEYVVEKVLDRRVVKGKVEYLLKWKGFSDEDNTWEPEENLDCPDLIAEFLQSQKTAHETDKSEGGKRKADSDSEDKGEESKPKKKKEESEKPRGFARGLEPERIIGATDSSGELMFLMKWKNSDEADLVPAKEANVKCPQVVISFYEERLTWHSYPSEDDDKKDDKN
In short: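 50 nM HP1-beta + 50 nM biotin-H3(1-18)K9me3, PBS pH 7.4, 0.01% Tween-20, 30 min RT; compound added, 30 min RT; AlphaScreen beads 10 ug/mL final, 30 min dark; luminescence read.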

[4] = molecular target: Methanococcus maripaludis chaperonin (MmCpn) (UniProt Q6LX38); experiment: High-Throughput Screening for Modulators of Cytosolic Chaperonin Activity: MmCpn Primary Screen (AID 488978)
Methanococcus maripaludis chaperonin (MmCpn), sequence (Q6LX38 1-543): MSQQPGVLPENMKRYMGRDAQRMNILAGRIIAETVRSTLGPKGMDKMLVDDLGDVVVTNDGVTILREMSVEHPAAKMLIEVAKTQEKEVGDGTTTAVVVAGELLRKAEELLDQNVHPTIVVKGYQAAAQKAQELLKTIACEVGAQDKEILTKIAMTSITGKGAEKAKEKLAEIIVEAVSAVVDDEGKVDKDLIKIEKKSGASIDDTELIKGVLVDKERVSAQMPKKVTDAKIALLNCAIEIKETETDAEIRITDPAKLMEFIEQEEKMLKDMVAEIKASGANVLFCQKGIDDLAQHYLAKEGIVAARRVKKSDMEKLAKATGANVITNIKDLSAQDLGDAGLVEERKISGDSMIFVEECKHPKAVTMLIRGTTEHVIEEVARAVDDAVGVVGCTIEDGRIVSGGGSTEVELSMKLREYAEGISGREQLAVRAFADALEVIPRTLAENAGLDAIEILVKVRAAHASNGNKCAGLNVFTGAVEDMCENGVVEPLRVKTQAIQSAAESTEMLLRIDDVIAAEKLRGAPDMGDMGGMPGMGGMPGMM
In short: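 HTRF readout (320 nm excitation, 590/665 nm emission) of ADP generated by 50 nM MmCpn hydrolysing 30 uM ATP during 10 min at 37C; compound preincubated 5 min RT.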

[5] = molecular target: Transient receptor potential cation channel subfamily V member 1 (Homo sapiens) (UniProt Q8NER1); experiment: HTS Assay for Compounds that Act as Enhancers of the Vanilloid Receptor 1 (AID 488979)
Transient receptor potential cation channel subfamily V member 1 (Homo sapiens), sequence (Q8NER1 whole entry, looked up): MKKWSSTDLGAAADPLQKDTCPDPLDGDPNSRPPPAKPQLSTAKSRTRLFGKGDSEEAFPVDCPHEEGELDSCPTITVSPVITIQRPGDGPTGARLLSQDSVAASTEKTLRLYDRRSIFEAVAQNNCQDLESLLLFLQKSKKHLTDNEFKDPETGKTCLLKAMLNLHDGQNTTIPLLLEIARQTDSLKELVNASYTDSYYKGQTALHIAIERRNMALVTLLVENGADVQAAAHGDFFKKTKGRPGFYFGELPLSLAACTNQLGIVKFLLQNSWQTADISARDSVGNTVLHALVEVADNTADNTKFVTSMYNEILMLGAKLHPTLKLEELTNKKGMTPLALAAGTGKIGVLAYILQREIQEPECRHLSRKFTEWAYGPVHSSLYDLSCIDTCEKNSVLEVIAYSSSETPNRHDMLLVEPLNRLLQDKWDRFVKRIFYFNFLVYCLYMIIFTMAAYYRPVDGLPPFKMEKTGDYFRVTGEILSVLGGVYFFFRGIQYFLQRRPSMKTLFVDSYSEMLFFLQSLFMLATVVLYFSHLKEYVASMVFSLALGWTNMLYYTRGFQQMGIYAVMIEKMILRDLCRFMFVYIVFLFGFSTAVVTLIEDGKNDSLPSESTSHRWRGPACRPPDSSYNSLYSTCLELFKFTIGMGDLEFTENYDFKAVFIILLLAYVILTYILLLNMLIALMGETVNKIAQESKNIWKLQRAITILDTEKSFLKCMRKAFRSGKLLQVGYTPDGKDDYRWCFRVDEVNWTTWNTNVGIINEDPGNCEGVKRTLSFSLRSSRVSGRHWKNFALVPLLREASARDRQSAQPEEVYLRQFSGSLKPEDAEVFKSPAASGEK
In short: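 Calcium influx kinetics via Fluo-8 (480/520 nm) in TRPV1-expressing cells, 2000/well cultured overnight at 35.5C. Compound-alone read 3 min (agonist phase), followed by EC20 capsaicin challenge for 2 min (enhancer phase).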

[6] = molecular target: Thyrotropin receptor (Homo sapiens) (UniProt P16473); experiment: qHTS Assay for Antagonists of the Thyroid Stimulating Hormone Receptor (AID 488980); also: series mostly up to about 58 µM
Thyrotropin receptor (Homo sapiens), sequence (P16473 whole entry, looked up): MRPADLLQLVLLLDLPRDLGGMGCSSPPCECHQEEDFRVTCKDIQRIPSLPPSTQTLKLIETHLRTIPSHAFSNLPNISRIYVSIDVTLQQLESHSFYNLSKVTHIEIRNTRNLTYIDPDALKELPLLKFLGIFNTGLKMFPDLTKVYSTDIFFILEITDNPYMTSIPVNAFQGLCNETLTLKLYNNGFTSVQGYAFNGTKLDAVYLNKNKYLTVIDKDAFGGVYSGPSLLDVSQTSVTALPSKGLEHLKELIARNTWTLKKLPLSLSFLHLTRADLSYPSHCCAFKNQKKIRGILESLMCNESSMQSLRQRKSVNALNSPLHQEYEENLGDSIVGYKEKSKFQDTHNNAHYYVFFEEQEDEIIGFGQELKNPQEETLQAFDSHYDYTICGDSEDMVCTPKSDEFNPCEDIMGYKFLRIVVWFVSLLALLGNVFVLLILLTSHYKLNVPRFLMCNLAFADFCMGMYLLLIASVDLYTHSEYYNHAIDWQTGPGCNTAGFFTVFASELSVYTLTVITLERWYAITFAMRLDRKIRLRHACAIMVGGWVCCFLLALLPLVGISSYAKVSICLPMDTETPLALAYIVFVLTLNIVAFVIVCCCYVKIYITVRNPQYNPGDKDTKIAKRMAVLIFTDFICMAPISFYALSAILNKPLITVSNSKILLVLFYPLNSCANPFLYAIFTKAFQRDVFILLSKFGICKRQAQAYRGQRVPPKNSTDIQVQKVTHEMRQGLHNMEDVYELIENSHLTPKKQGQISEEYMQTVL
In short: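 Inhibition of TSH-stimulated cAMP accumulation was quantified by homogeneous time-resolved FRET in TSHR-transfected HEK293 cells. Agonist: TSH, 4 nM final (EC80).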

[7] = molecular target: D(1A) dopamine receptor (Homo sapiens) (UniProt P21728); experiment: HTS Assay for Allosteric Agonists of the Human D1 Dopamine Receptor: Primary Screen for Agonists (AID 488981); also: potency is read from the fitted curve at half-maximal effect
D(1A) dopamine receptor (Homo sapiens), sequence (P21728 whole entry, looked up): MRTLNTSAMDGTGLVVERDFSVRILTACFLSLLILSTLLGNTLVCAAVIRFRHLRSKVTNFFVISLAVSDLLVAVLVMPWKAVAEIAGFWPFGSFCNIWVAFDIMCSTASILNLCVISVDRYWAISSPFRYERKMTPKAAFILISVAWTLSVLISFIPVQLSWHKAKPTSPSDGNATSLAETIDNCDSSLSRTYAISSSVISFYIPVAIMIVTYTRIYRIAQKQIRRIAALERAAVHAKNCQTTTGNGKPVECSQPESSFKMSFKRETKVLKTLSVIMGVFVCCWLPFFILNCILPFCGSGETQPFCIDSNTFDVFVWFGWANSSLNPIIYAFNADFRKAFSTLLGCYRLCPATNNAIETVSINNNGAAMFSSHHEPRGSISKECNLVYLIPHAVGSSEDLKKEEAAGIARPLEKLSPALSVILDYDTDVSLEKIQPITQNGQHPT
In short: (§1)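 Calcium flux in an inducible, force-coupled HEK293 Trex D1 line (overnight at 30 C): agonist mode is the 180 s kinetic read after compound; potentiator mode is the following 180 s read after dopamine at EC20.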

[8] = molecular target: D(1A) dopamine receptor (Homo sapiens) (UniProt P21728); experiment: HTS Assay for Allosteric Agonists of the Human D1 Dopamine Receptor: Primary Screen for Potentiators (AID 488982); also: potency is read from the fitted curve at half-maximal effect
In short: as §1

[9] = molecular target: D(1A) dopamine receptor (Homo sapiens) (UniProt P21728); experiment: HTS Assay for Allosteric Agonists of the Human D1 Dopamine Receptor: Primary Screen for Antagonists (AID 488983);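 also: calcium flux response to an EC80 dopamine challenge measured with no-wash dye; nearly all actives have a fitted effect of over 65% in size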; also: potency is read from the fitted curve at half-maximal effect
In short: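 Cells are induced with tetracycline and incubated overnight at 30 C, then loaded with calcium dye for 30 to 90 minutes at room temperature. Compound addition is followed by a 180 s read, then an EC80 dopamine addition and another 180 s read.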

Row | Compound | Potency [1] | Potency [2] | Potency [3] | outcome [4] | outcome [5] | outcome [6] | Potency [7] | Potency [8] | Potency [9]
1 | Cc1ccc(O)c(N=Nc2ccccc2)n1 | inactive | 39.8 µM (active) and inactive | 44.7 µM (active) | inactive | inactive | inactive | inactive | inactive | inactive
2 | O=C(O)c1cc(=O)c2ccccc2[nH]1 | inactive | inactive | 0.0474 µM (active) | inactive | inactive | inactive | inactive | inactive | 
3 | COc1ccccc1CNCCCCCCNCCCCCCCCNCCCCCCNCc1ccccc1OC | inactive | 50.1 µM (active) | inactive | inactive | inactive | inactive | inactive | inactive | 
4 | C[C@@H](CN1CCC(Cc2ccccc2)CC1)[C@@H](O)c1ccc(O)cc1 | inactive | inactive | inactive | inactive | inactive | inactive | inactive | inactive | 
5 | N#C/C(=C\c1ccc(O)c(O)c1)C(=O)NCCCc1ccccc1 | inactive | 7.08 µM (active) and 8.44 µM (active) | 5.62 µM (active) | inactive | inactive | inactive | inactive | inactive | 
6 | NCCCCC(=O)O | inactive | inactive | inactive | inactive | inactive | inactive | inactive | inactive | inactive
7 | CC1(C)CCC=[N+]1[O-] | inactive | inactive | inactive | inactive | inactive | inactive | inactive | inactive | inactive
8 | CN(C)CCC(c1ccc(Cl)cc1)c1ccccn1 (stereo not drawn) | inactive | inactive | inactive | inactive | inactive | inactive | inactive | inactive | inactive
9 | COc1cccc(OC)c1OCCNCC1COc2ccccc2O1 (stereo not drawn) | inactive | inactive | inactive | inactive | inactive | inactive | inactive | inactive | 
10 | CN(C)c1nc(N)c(C(=O)N=C(N)N)nc1Cl | inactive | inactive | inactive | inactive | inactive | inactive | inactive | inactive | inactive
11 | N#C/C(=C\c1ccc(O)c(O)c1)C(=O)c1ccc(O)c(O)c1 | 0.752 µM (active) | 1.41 µM (active) and 2.99 µM (active) | 0.501 µM (active) | inactive | inactive | inactive | inactive | inactive | inactive
12 | NCCNC(=O)c1ncsc1-c1cccc(F)c1 | inactive | inactive | inactive | inactive | inactive | inactive | inactive | inactive | 
13 | Oc1cc2c(cc1O)CN(C(=S)NCCc1ccc(Cl)cc1)CCC2 | inactive | 39.8 µM (active) and inactive | 44.7 µM (active) | inactive | inactive | inactive | inactive | inactive | 
14 | Ic1ccc(N2CCN(Cc3c[nH]c4ncccc34)CC2)cc1 | inactive | inactive | 44.7 µM (active) | inactive | inactive | inactive | inactive | inactive | inactive
15 | C#C[C@]1(O)CC[C@H]2[C@@H]3CCC4=Cc5oncc5CC4(C)[C@H]3CCC21C (stereo partly drawn) | inactive | inactive | inactive | inactive |  |  |  |  | 
16 | S=C(S)OC1CC2CC1C1CCCC21 (stereo not drawn) | inactive | inactive | 39.8 µM (active) | inactive | inactive | inactive | inactive | inactive | 
17 | OC[C@H]1O[C@@H](n2cnc3c(NC4CCCCC4)ncnc32)[C@H](O)[C@@H]1O | inactive | inactive | inactive | inactive | inactive | inactive | inactive | inactive | inactive
18 | N[C@@H](CC(=O)O)C(=O)O | inactive | inactive | inactive | inactive | inactive | inactive | inactive | inactive | inactive
19 | C[C@@H](NC(=O)/C(C#N)=C/c1ccc(O)c(O)c1)c1ccccc1 | inactive | 10 µM (active) | 8.91 µM (active) | inactive | inactive | inactive | inactive |  | 
20 | O=C(Nc1ccccc1)c1cc([N+](=O)[O-])ccc1Cl | inactive | inactive | inactive | inactive | inactive | inactive | inactive | inactive | 
21 | O=C(O)c1cc([N+](=O)[O-])ccc1NCCCc1ccccc1 | inactive | inactive | inactive | inactive | inactive | inactive | inactive | inactive | inactive
22 | CCCCCCCC/C=C\CCCCCCCC(=O)NCCO | inactive | inactive | inactive | inactive | inactive | inactive | inactive | inactive | 

Row | Compound | Potency [1] | Potency [2] | Potency [3] | outcome [4] | outcome [5] | outcome [6] | Potency [7] | Potency [8] | Potency [9]
23 | Cc1ccccc1CNc1ncnc2c1ncn2C1OC(CO)C(O)C1O (stereo not drawn) | inactive | inactive | inactive | inactive | inactive | inactive | inactive | inactive | inactive
24 | CCCCCC(O)c1cccc(OCc2ccc3ccccc3n2)c1 (stereo not drawn) | inactive | inactive | inactive | inactive | inactive | inactive | inactive | inactive | inactive
25 | Oc1cc(O)cc(/C=C/c2ccc(O)c(O)c2)c1 | 0.844 µM (active) | 39.8 µM (active) | 44.7 µM (active) | inactive | inactive | inactive | inactive | 0.58 µM (active) | 
26 | CCCCCCCCCCCCCCCCCC(=O)OC(CC(=O)O)C[N+](C)(C)C (stereo not drawn) | inactive | inactive | inactive | inactive | inactive | inactive | 11.2 µM (active) | inactive | 
27 | N=C(N)SCCc1ccc(CCSC(=N)N)cc1 | inactive | inactive | inactive | inactive | inactive | inactive | inactive | inactive | inactive
28 | O=C(Nc1cccc(C(=O)Nc2ccc(S(=O)(=O)O)c3cc(S(=O)(=O)O)cc(S(=O)(=O)O)c23)c1)Nc1cccc(C(=O)Nc2ccc(S(=O)(=O)O)c3cc(S(=O)(=O)O)cc(S(=O)(=O)O)c23)c1 | 1.89 µM (active) | 31.6 µM (active) and 9.47 µM (active) | 20 µM (active) | inactive | inactive | inactive | inactive |  | 
29 | COc1cc(C(O)CO)ccc1OS(=O)(=O)O (stereo not drawn) | inactive | inactive | inactive | inactive | inactive | inactive | inactive | inactive | 
30 | Fc1cccc(/C=N/N=C/c2cccc(F)c2)c1 | inactive | inactive | inactive | inactive | inactive | inactive | inactive |  | 
31 | O=C(O)[C@@H]1C[C@H](C(=O)O)N1 | inactive | inactive | inactive | inactive | inactive | inactive | inactive | inactive | 
32 | CCCN(CC1CC1)c1nc(C)nc(Nc2c(Cl)cc(Cl)cc2Cl)c1Cl | inactive | inactive | inactive | inactive | inactive | inactive | inactive | inactive | inactive
33 | CC(C)(C=O)Cc1cc(C(C)(C)C)c(O)c(C(C)(C)C)c1 | inactive | inactive | inactive | inactive | inactive | inactive | inactive |  | 
34 | O=C(O)CCCC[C@@H]1CCSS1 | inactive | inactive | inactive | inactive | inactive | inactive | inactive | inactive | 
35 | CN=c1nc(-c2ccccc2)n(-c2ccccc2)s1 | inactive | 4.47 µM (active) | 12.6 µM (active) | inactive | inactive | inactive | inactive | inactive | 11.2 µM (active)
36 | CN1CCc2cc(O)c(O)cc2C(c2ccccc2)C1 (stereo not drawn) | inactive | inactive | inactive | inactive | inactive | inactive | inactive | inactive | 
37 | N#C/C(=C\c1c[nH]c2ccccc12)C(=O)c1ccc(O)c(O)c1 | 4.23 µM (active) | 3.98 µM (active) and 8.44 µM (active) | 3.55 µM (active) | inactive | inactive | inactive | inactive | inactive | 
38 | COC(=O)c1c(C)[nH]c(C)c1C(=O)c1ccccc1Cc1ccccc1 | inactive | 39.8 µM (active) and inactive | 44.7 µM (active) | inactive | inactive | inactive | inactive | inactive | inactive
39 | CNC(=O)[C@H]1O[C@@H](n2cnc3c(NCc4ccc(N)cc4)ncnc32)[C@H](O)[C@@H]1O | inactive | inactive | inactive | inactive |  |  | inactive | inactive | 
40 | Nc1nc(SCc2ccc([N+](=O)[O-])cc2)c2ncn([C@@H]3O[C@H](CO)[C@@H](O)[C@H]3O)c2n1 | inactive | inactive | inactive | inactive |  |  | inactive | inactive | inactive
41 | Oc1ccc(C2CNCc3sccc32)cc1O (stereo not drawn) | inactive | inactive | inactive | inactive | inactive | inactive |  | inactive | 
42 | CC[C@@H](C)[C@H]1O[C@]2(CC[C@H]1C)C[C@@H]1C[C@@H](CC=C(C)[C@@H](O[C@H]3C[C@H](OC)[C@@H](O[C@H]4C[C@H](OC)[C@@H](O)[C@H](C)O4)[C@H](C)O3)[C@@H](C)C=CC=C3CO[C@@H]4[C@H](O)C(C)=C[C@@H](C(=O)O1)[C@]34O)O2 | inactive | inactive | inactive | inactive |  |  | inactive | 2.06 µM (active) | inactive
43 | COc1cccc(C(=O)NCCN2CCN(c3ccc(Cl)cc3)CC2)c1 | inactive | inactive | inactive | inactive | inactive | inactive | inactive | inactive | inactive
